SMILES strings stand for the structures. Results filed as inconclusive are left out. Calls of active or inactive are those of the source. Calls come from the whole dose curve; as a rule, active = well fitted inhibition curve with a large enough effect; inconclusive = small, poorly fitted or top-dose-only effect; inactive = flat fitted curve, though single readings scatter.
% is set by controls: 0 for no effect and ±100 for the full control effect.

One experiment in a line: Drug repurposing screens with cells derived from glioblastoma tumor samples (AID 1345199). Note: nearly all actives have a fitted effect of over 40% in size. Conditions: GBM patient neurospheres viability, ATP luminescence, 48 h; at 46 µM (top of the series); tumour line A. In short, it runs like this: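 Primary testing used CD133+ neurospheres from four GBM patients, seven concentrations, 48 h exposure and ATP-based viability; confirmation added three slower-growing patient lines.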
As to `CC(CSC(=O)c1ccccc1)C(=O)N1C[C@@H](Sc2ccccc2)C[C@H]1C(=O)O` (some centres undefined), the activity, negative = cell killing is -20.1% (inactive).
In the case of `CC(=O)OC[C@H]1O[C@@](COC(C)=O)(O[C@H]2O[C@H](COC(C)=O)[C@@H](OC(C)=O)[C@H](OC(C)=O)[C@H]2OC(C)=O)[C@@H](OC(C)=O)[C@@H]1OC(C)=O`, the activity, negative = cell killing was -28.7% (inactive).
Consider `O=c1[nH]c(=O)c2ccccc2o1`, for which the activity, negative = cell killing was -29.8% (inactive).
Still for that read-out and setting: the figure for `CC1CCc2cc(F)cc3c(=O)c(C(=O)O)cn1c23` (centres undefined) is -20.5% (inactive).
Same read-out and setting: next, `COc1ccccc1Oc1c(NS(=O)(=O)c2ccc(C(C)(C)C)cc2)nc(-c2ncccn2)nc1OCCO`: -57.2% (inactive); `NS(=O)(=O)c1ccc(C(=O)O)cc1`: -19% (inactive); `CCOc1cc(NC(C)=O)ccc1C(=O)OC`: -29.3% (inactive).
As for `CCCCCCCCCCCCCCCCC(C(=O)O)C(O)(CC(=O)O)C(=O)O` (centres undefined), the activity, negative = cell killing is -28.6% (inactive).
The same measure, in the same setting: the figure for `CCOC(=O)c1cccnc1` is -24.1% (inactive).
The same measure, in the same setting: the figure for `CCN(CC)CCOC(=O)C(c1ccccc1)c1ccccc1` is -25.1% (inactive); for `NC(=O)N[C@@H](CCC(=O)O)C(=O)O` it is -22.8% (inactive).
As to `O=C(/C=C/c1ccccc1)OCc1ccccc1`, the activity, negative = cell killing was -17.7% (inactive).
For `CC(C)c1cc2c(cc1S(=O)(=O)O)[C@@]1(C)CCC[C@@](C)(C(=O)O)[C@@H]1CC2`, the activity, negative = cell killing is -18.1% (inactive).
In the case of `O=C(O)Cn1c(C(=O)Nc2nc(-c3ccccc3Cl)cs2)cc2ccccc21`, the activity, negative = cell killing is -41.5% (inactive).
Regarding `CN1C[C@@H]2C[C@H]1CN2c1cc2c(cc1F)c(=O)c(C(=O)O)cn2C1CC1`, the activity, negative = cell killing was -19.7% (inactive).
As to `CCCCCCCC(=O)OCC(O)CO` (centres undefined), the activity, negative = cell killing was -23.4% (inactive).
For `COc1ccc(C(=O)N2CCN(CC(=O)N3CCOCC3)CC2)cc1`, the activity, negative = cell killing was -23.3% (inactive).
For the compound `Cc1[nH]c(C)c(Cl)c(=O)c1Cl`, the activity, negative = cell killing was -17.9% (inactive).
The same measure, in the same setting: the figure for `NC(=O)CCCCC1CCSS1` (centres undefined) is -23.7% (inactive); for `CCCCCC(C)N` (centres undefined) it is -32% (inactive).

The experiment is the same for the next values; noted with them: GBM patient neurospheres viability, ATP luminescence, 48 h; at 46.1 µM (top of the series); tumour line C.
Consider `CC(CSC(=O)c1ccccc1)C(=O)N1C[C@@H](Sc2ccccc2)C[C@H]1C(=O)O` (some centres undefined), for which the activity, negative = cell killing was -14.7% (inactive).
Turning to `CC(=O)OC[C@H]1O[C@@](COC(C)=O)(O[C@H]2O[C@H](COC(C)=O)[C@@H](OC(C)=O)[C@H](OC(C)=O)[C@H]2OC(C)=O)[C@@H](OC(C)=O)[C@@H]1OC(C)=O`, the activity, negative = cell killing is 2.01% (inactive).
The same measure, in the same setting: next, `O=c1[nH]c(=O)c2ccccc2o1`: -24.8% (inactive); `Cc1onc(-c2ccccc2)c1-c1ccc(S(N)(=O)=O)cc1`: -2.89% (inactive).
Same read-out and setting: the figure for `CCOC(=O)[C@H](CCc1ccccc1)N[C@@H](C)C(=O)N1Cc2cc(OC)c(OC)cc2C[C@H]1C(=O)O` is -6.4% (inactive); for `Cc1cc(OI)c(C(C)C)cc1-c1cc(C(C)C)c(OI)cc1C` it is 33.1% (inactive); for `CC1CCc2cc(F)cc3c(=O)c(C(=O)O)cn1c23` (centres undefined) it is -25.6% (inactive).
Same read-out and setting: the figure for `COc1ccccc1Oc1c(NS(=O)(=O)c2ccc(C(C)(C)C)cc2)nc(-c2ncccn2)nc1OCCO` is -29.9% (inactive); for `NS(=O)(=O)c1ccc(C(=O)O)cc1` it is -15.2% (inactive); for `CCOc1cc(NC(C)=O)ccc1C(=O)OC` it is 2.82% (inactive).
On to `CCCCCCCCCCCCCCCCC(C(=O)O)C(O)(CC(=O)O)C(=O)O` (centres undefined), for which the activity, negative = cell killing is -24.9% (inactive).
Same read-out and setting: the figure for `CCOC(=O)c1cccnc1` is 22.3% (inactive).
Consider `CN1CCN(C(=O)C2CCCCC2)CC1`, for which the activity, negative = cell killing was -23.1% (inactive).
As to `CCN(CC)CCOC(=O)C(c1ccccc1)c1ccccc1`, the activity, negative = cell killing was -20.1% (inactive).
The same measure, in the same setting: next, `NC(=O)N[C@@H](CCC(=O)O)C(=O)O`: -19.7% (inactive); `O=C(/C=C/c1ccccc1)OCc1ccccc1`: -14.4% (inactive).
In the case of `CC(C)c1cc2c(cc1S(=O)(=O)O)[C@@]1(C)CCC[C@@](C)(C(=O)O)[C@@H]1CC2`, the activity, negative = cell killing is -15.9% (inactive).
Regarding `CN1C[C@@H]2C[C@H]1CN2c1cc2c(cc1F)c(=O)c(C(=O)O)cn2C1CC1`, the activity, negative = cell killing is 3.73% (inactive).
Still for that read-out and setting: next, `Nc1ccc(C(=O)Oc2ccccc2)c(O)c1`: -12.2% (inactive); `O=C1c2ccccc2C(=O)C1c1ccc(Br)cc1`: -18.3% (inactive); `Nc1c2c(nc3c1CCC3)CCCC2`: -27.2% (inactive).
With `CCCCCCCC(=O)OCC(O)CO` (centres undefined), the activity, negative = cell killing is -3.44% (inactive).
Still for that read-out and setting: next, `Cc1ccc(S(=O)(=O)NC(=O)NC2CCCCC2)cc1`: -11.1% (inactive); `COc1ccc(C(=O)N2CCN(CC(=O)N3CCOCC3)CC2)cc1`: -11.4% (inactive).

The record behind these values is PubChem BioAssay (NCATS).
